Our source for the outcome values is PubChem BioAssay (EPA / NIEHS).

Results filed as inconclusive are left out. Calls of active or inactive are those of the source. How the source made its calls: active means hit-call score of the fitted dose curve at least 0.9, where 1 is the maximum; inconclusive means response in the unintended direction; inactive means score below 0.9.

Estrogen-related receptor gamma (Homo sapiens), sequence (P62508 whole entry, looked up): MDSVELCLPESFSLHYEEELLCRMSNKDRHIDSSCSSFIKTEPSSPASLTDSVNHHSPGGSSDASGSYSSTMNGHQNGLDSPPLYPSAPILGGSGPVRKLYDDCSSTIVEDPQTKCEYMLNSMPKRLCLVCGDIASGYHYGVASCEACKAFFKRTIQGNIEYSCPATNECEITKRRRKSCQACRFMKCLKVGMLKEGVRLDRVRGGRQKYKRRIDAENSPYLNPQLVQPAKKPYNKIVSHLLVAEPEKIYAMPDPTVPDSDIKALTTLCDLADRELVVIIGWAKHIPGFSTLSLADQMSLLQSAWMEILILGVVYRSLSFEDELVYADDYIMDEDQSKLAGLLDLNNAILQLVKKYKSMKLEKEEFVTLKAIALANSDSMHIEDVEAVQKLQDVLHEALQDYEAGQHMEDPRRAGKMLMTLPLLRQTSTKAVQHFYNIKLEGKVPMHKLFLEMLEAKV

The test concerns the target Estrogen-related receptor gamma (Homo sapiens) (UniProt P62508). In words: ATG_ERRg_TRANS: Attagene TRANS-FACTORIAL HepG2 Assay for human Estrogen-Related Receptor gamma (ERRg) (AID 2282977).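 Further: hits increase reporter signal over DMSO so potencies reflect activators.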 The conditions noted are these: HepG2 Attagene TRANS reporter, ERRg transactivation. The procedure: ATG_TRANS is a cell-based, multiplexed-readout assay that uses HepG2, a human liver cell line, with measurements taken at 24 hours after chemical dosing in a 24-well plate.ATG_ERRg_TRANS is one of 30 assay component(s) measured or calculated from the ATG_TRANS assay. It is designed to make measurements of mRNA induction, a form of inducible reporter, as detected with fluorescence intensity signals by Reverse transcription polymerase chain reaction (RT-PCR) and Capillary electrophoresis technology.Data from the assay component ATG_ERRg_TRANS was analyzed into 1 assay endpoint. This assay endpoint, ATG_ERRg_TRANS, was analyzed in the positive analysis fitting direction relative to DMSO as the negative control and baseline of activity. Using a type of inducible reporter, measures of mRNA for gain-of-signal activity can be used to understand the reporter gene at the transcription factor-level as they relate to the gene ESRRG. Furthermore, this assay endpoint can be referred to as a primary readout, because this assay has produced multiple assay endpoints where this one serves a reporter gene function. To generalize the intended target to other relatable targets, this assay endpoint is annotated to the nuclear receptor intended target family, where the subfamily is steroidal.
Human liver HepG2 cells are transiently transfected with multiple reporter transcription units (MRTUs) in 6-well plates using FuGene 6 reagent (Roche; 3 ml FuGene/1 mg DNA). The MRTU constructs are regulated by a cis-regulating element (promoter). […] A major difference between the CIS and TRANS system is that in CIS activities of endogenous TFs are measured, whereas the TRANS assay evaluates changes in activities of exogenous, chimeric NR-Gal4 proteins. […] At the end of 24 hour incubation, total RNA was isolated using TriZol reagent (Invitrogen). The isolated RNA is then reverse-transcribed using oligo(dT) primer and Mo-MLV reverse transcriptase (Invitrogen) with DNAse I (Ambion) treatment for 30 min. The one-tenth of the produced cDNA was amplified by PCR using Taq DNA polymerase (Invitrogen) and two reporter sequence-specific primers. The PCR products were fluorescently labeled by primer extension with 6-arboxyfluorescein (6-FAM) 5'-labeled reporter sequence-specific primer (2 min at 95 C, 20 s at 68 C and 10 min at 72 C) and these products were digested with 5U of HpaI (New England Biolabs) for 2h at 37 C. The fragments were purified using Qiaquick PCR columns (Qiagen), analyzed on an ABI 3130xL genetic analyzer (Applied Biosystems) with peak positions identified by using a set of X-rhodamine (ROX)-labeled MapMarker1000 molecular weight standards (BioVentures). The raw capillary electrophoresis data was processed using Attagraph software (Attagene).
For the compound `CCOc1cc(C(C)(C)C)ccc1C1COC(c2c(F)cccc2F)=N1` (configuration not stated), the result was inactive.

For the compound `O=C(Nc1ccccc1-c1ccc(Cl)cc1)c1cccnc1Cl`, the outcome was inactive.

Turning to `O=C1C2CC=CCC2C(=O)N1SC(Cl)(Cl)Cl` (configuration not stated), the compound was called inactive.

For `COP(=O)(OC)O/C(C)=C/C(=O)N(C)C`, the compound was called inactive.

On to `COc1cc(OC)nc(NC(=O)NS(=O)(=O)c2ncccc2OCC(F)(F)F)n1`, for which the call was inactive.

Turning to `CCC(C)n1c(=O)[nH]c(C)c(Br)c1=O` (configuration not stated), the result was inactive.

Take `COP(=S)(OC)Oc1ccc([N+](=O)[O-])c(C)c1`: the result was inactive.

With `COC(=O)N(C(=O)N1CO[C@@]2(C(=O)OC)Cc3cc(Cl)ccc3C2=N1)c1ccc(OC(F)(F)F)cc1`, the compound was classed as inactive.

As for `COc1ccc(-c2ccccc2)cc1NNC(=O)OC(C)C`, the outcome was inactive.

Consider `CCCCC(O)(Cn1cncn1)c1ccc(Cl)cc1Cl` (configuration not stated), for which the compound was classed as inactive.

As for `CCCCOCN(C(=O)CCl)c1c(CC)cccc1CC`, the call was inactive.

In the case of `COCC(=O)N(c1c(C)cccc1C)C(C)C(=O)OC` (configuration not stated), the outcome was inactive.

Turning to `Nc1c(Cl)c(F)nc(OCC(=O)O)c1Cl`, the outcome was inactive.

As to `COC(=O)c1c(C(F)F)nc(C(F)(F)F)c(C2=NCCS2)c1CC(C)C`, the compound was called inactive.

Take `CN=C=S`: the compound was classed as inactive.

Turning to `N#Cc1c(Cl)cccc1Cl`, the result was inactive.

As for `CC(C)NC(=O)N1CC(=O)N(c2cc(Cl)cc(Cl)c2)C1=O`, the compound was classed as inactive.

As for `N#Cc1c[nH]cc1-c1cccc2c1OC(F)(F)O2`, the compound was classed as inactive.

Regarding `CC(C)N1C(=O)N(c2ccccc2)CSC1=NC(C)(C)C`, the outcome was inactive.

As to `COC(=O)NS(=O)(=O)c1ccc(N)cc1`, the call was inactive.

Turning to `CC(C)N1C(=O)c2ccccc2NS1(=O)=O`, the compound was classed as inactive.

Regarding `CCOC(=O)C(C)OC(=O)c1cc(Oc2ccc(C(F)(F)F)cc2Cl)ccc1[N+](=O)[O-]` (configuration not stated), the call was inactive.

For `CCNC(=O)NC(=O)C(C#N)=NOC`, the compound was called inactive.

With `COP(=S)(OC)SCn1nnc2ccccc2c1=O`, the result was inactive.

Regarding `N#CN=C1SCCN1Cc1ccc(Cl)nc1`, the compound was classed as inactive.

Turning to `CC1(C)C(C(=O)OC(C#N)c2cccc(Oc3ccccc3)c2)C1(C)C` (configuration not stated), the compound was called inactive.

Take `Cc1cc(C)nc(Nc2ccccc2)n1`: the compound was called inactive.

For the compound `CCCCC(C#N)(Cn1cncn1)c1ccc(Cl)cc1` (configuration not stated), the outcome was inactive.

In the case of `C=CCOC(=O)C(C)(C)OC(=O)c1cc(-n2c(=O)cc(C(F)(F)F)n(C)c2=O)ccc1Cl`, the compound was called inactive.

Consider `CCOc1nc(C(Cl)(Cl)Cl)ns1`, for which the compound was called inactive.

With `CS(=O)(=O)c1cc(C(F)(F)F)ccc1C(=O)c1cnoc1C1CC1`, the compound was called inactive.

With `CC(C)Oc1cccc(NC(=O)c2ccccc2C(F)(F)F)c1`, the outcome was inactive.
